About 450 (0.94%) of roughly 48,000 compounds were called active. About 19% were inconclusive and are not listed. The call rests on the fitted dose curve; in most records, active means well fitted inhibition curve with a large enough effect; inconclusive means small, poorly fitted or top-dose-only effect; inactive means no such curve, though single readings can be large or run the other way. The sample as a whole holds a higher share of actives than the screen did.

30 compounds from PubChem BioAssay AID1508623 (National Center for Advancing Translational Sciences (NCATS), 2021) can be followed below.
Potency means the concentration at half of the fitted maximal effect.

This assay can be described thus: Primary qHTS for Identification of Small Molecule Inhibitors of Huntingtin Promoter Activity. Further: nearly all actives have a fitted effect of over 50% in size. Conditions: HEK293 HTT promoter firefly luciferase reporter (activity 0% = vehicle and -100% = no light), 24 h; series mostly up to 57.5 µM; activity change, negative = inhibition: at the top concentration. The source says: Assay Provider: Russell L. Margolis M.D.
Department Neurology, Johns Hopkins University School of Medicine, Baltimore, MD
Huntington's Disease (HD) is a neurodegenerative disorder caused by a CAG repeat expansion in exon 1 of huntingtin (HTT). While there are currently no disease-modifying treatments for HD, recent efforts have focused on development of nucleotide-based therapeutics to lower HTT expression. As an alternative to siRNA or oligonucleotide methods, we hypothesized that suppression of HTT expression might be accomplished by small molecules that either (1) directly decrease HTT expression by suppressing HTT promoter activity or (2) indirectly decrease HTT expression by increasing the promoter activity of HTT-AS, the gene antisense to HTT that appears to inhibit expression of HTT.
We developed and employed a high throughput screen for modifiers of HTT and HTT-AS promoter activity using luminescent reporter HEK293 cells; of the 52,041 compounds tested, we identified 898 replicable hits. We used a rigorous stepwise approach to assess compound toxicity and the capacity of the compounds to specifically lower huntingtin protein in 5 different cell lines, including HEK293 cells, HD lymphoblastoid cells, mouse primary neurons, HD iPSCs differentiated into cortical-like neurons, and HD hESCs. We found no compounds which were able to lower huntingtin without lowering cell viability in all assays, though the potential efficacy of a few compounds at non-toxic doses could not be excluded.
SEQUENCE No. (1, 2, 3, etc.); […] (e.g., Cells, Incubation, Reagent, etc.); VALUE and DESCRIPTION.
1; Reagent; 4 uL; 2,500 Hek293 luciferase reporter cells per wells
3; Compound; 23 nL; Control inhibitor / compound library
5; Reagent; 2.5 uL; Firefly Luc reagent; Dual-Glo Luciferase Reporter Assay System (Promega)
6; Time; 10 min; room temperature incubation
7; Detection; Luminescence; FLuc
NOTES (numbers refer to sequence above)
1; High-throughput screening, measuring luminescence from a Hek293 luciferase reporter, was performed in 1,536 well white-walled tissue-culture treated plates. 2,500 cells were plated in 4 µL of Opti-MEM per well using a Multidrop Combi Reagent Dispenser (ThermoFisher).
2; Assay plates were cultured for 24 hours.
3; Control inhibitor (PTC124; final concentration of 50 uM) and compound library (at final concentrations of 460 nM - 57.5 uM) were added to the assay plate using the Kalypsis Pintool Robotic System equipped with 1536 pinheads.
4; Cells were then incubated for 24 hours at 37 degrees C prior to luminescence measurements.
5; In all cases, luminescence was measured using the Dual-Glo Luciferase Reporter Assay System (Promega) following the manufacturer's instructions.
6; Room temperature incubation.
7; Luminescence signal was obtained using the PerkinElmer ViewLux plate reader. Results were normalized to vehicle control (0% activity) and zero RLU (-100% activity).
In general terms: Quantitative high-throughput screening tests each substance at several concentrations.
Take `Cc1ccc(SCC(=O)Nc2ccc3oc(-c4ccccc4F)nc3c2)cc1`: the “activity change, negative = inhibition” value is 0% (inactive).

Turning to `Cc1ccc(CNC(=O)CCc2c(C)nc3nc(CNC(=O)OC(C)(C)C)nn3c2C)cc1`, the “activity change, negative = inhibition” value is -20.6% (inactive).

On to `COc1cccc(Cn2c(SCc3ccc(C(=O)N4CCCCC4)cc3)nc3ccncc32)c1`, for which the Potency is 12.6 µM (active).

For the compound `COc1ccc(Cl)cc1N(C)C(=O)c1cc2c(=O)oc3ccc(C)cc3c2s1`, the “activity change, negative = inhibition” value is -0.88% (inactive).

Regarding `Cc1cc(C)c(/C=C/c2onc(C)c2S(=O)(=O)N2CCC(C(=O)Nc3ccc(Cl)cc3C)CC2)c(C)c1`, the “activity change, negative = inhibition” value was 3.16% (inactive).

Consider `COc1ccc(-c2cc(NCc3ccc(F)cc3)n3cnnc3n2)cc1`, for which the “activity change, negative = inhibition” value was -27.2% (inactive).

In the case of `CCOc1ccc(NC(=O)C2CCN(S(=O)(=O)c3cc(-c4noc(C)n4)ccc3C)CC2)cc1`, the “activity change, negative = inhibition” value is -10.5% (inactive).

For the compound `Cc1ccc(-c2nn(CCC(=O)Nc3ccc(OC(F)(F)F)cc3)c(=O)c3ccccc23)cc1`, the “activity change, negative = inhibition” value is 0.132% (inactive).

As to `CCOC(=O)c1ccc(NC(=O)C2CC(=O)N(c3ccc(C(C)C)cc3)C2)cc1` (stereo not given), the “activity change, negative = inhibition” value was 4.03% (inactive).

With `COc1ccc(NC(=O)c2ccc3oc(=O)c(S(=O)(=O)c4ccc(F)cc4)cc3c2)c(OC)c1`, the Potency was 11.2 µM (active).

Take `COc1cc(NS(=O)(=O)c2cccs2)cc(OC)c1`: the “activity change, negative = inhibition” value was -9.91% (inactive).

`Cn1c(=O)c2c(SCC(=O)N3CCc4ccccc43)nc(-c3ccc(Cl)cc3)nc2n(C)c1=O`: the “activity change, negative = inhibition” value was -7.37% (inactive).

As for `COc1ccc(-c2noc(CSc3nc(C)cc(=O)[nH]3)n2)cc1OC`, the “activity change, negative = inhibition” value was -20.2% (inactive).

Take `O=C(COc1ccccc1)NCc1ccc2c(c1)CCN2C(=O)c1ccc(F)cc1`: the “activity change, negative = inhibition” value was -29.6% (inactive).

`Cc1ccc2nc(CNC(=O)c3ccccc3)[nH]c2c1`: the “activity change, negative = inhibition” value was 0% (inactive).

Turning to `CCOC(=O)C1CCN(C(c2ccc(F)cc2)c2sc3nc(-c4ccco4)nn3c2O)CC1` (stereo not given), the “activity change, negative = inhibition” value was 18.8% (inactive).

Regarding `Cc1oc2ncnc(N3CCOCC3)c2c1C(=O)NCCc1ccccc1`, the “activity change, negative = inhibition” value was 19.5% (inactive).

For `COc1ccc(NC(=O)c2ccc3nc(CCc4ccccc4)oc3c2)c(OC)c1`, the “activity change, negative = inhibition” value is 36.9% (inactive).

Take `COc1ccc(-c2cc(-c3nc(-c4cc(OC)c(OC)c(OC)c4)no3)[nH]n2)c(OC)c1`: the “activity change, negative = inhibition” value is -15.4% (inactive).

As to `Cc1cccc(N2CCN(C(=O)c3ccc(Nc4nc5ccccc5n5nnnc45)cc3)CC2)c1C`, the “activity change, negative = inhibition” value is 16.4% (inactive).

For `O=C(Nc1cc(C(F)(F)F)ccc1Cl)c1nc2ccccc2nc1N1CCCCC1`, the “activity change, negative = inhibition” value is -3.65% (inactive).

Turning to `CC(=O)c1ccc(NC(=O)C2CCN(S(=O)(=O)c3c(C)noc3/C=C/c3ccc(C)cc3)CC2)cc1`, the “activity change, negative = inhibition” value was -21% (inactive).

Take `Cc1ccc(-n2cnc3cc(C(=O)NCCC4=CCCCC4)ccc32)cc1Cl`: the “activity change, negative = inhibition” value is -5.68% (inactive).

Consider `CC(C)(C)OC(=O)N1CCC(c2c(C(=O)NCc3ccccn3)cnn2-c2ccc(F)cc2)CC1`, for which the “activity change, negative = inhibition” value is -10.4% (inactive).

For `COc1ccc(NC(=O)c2ccco2)cc1NC(=O)c1ccc(C#N)cc1F`, the “activity change, negative = inhibition” value was -8.77% (inactive).

For the compound `N#Cc1ccc(-c2cccs2)nc1SCc1ccc(Br)cc1`, the “activity change, negative = inhibition” value was 12.7% (inactive).

As to `COc1ccc(-c2noc(-c3ccc(N4CCN(c5ccccc5)CC4)c([N+](=O)[O-])c3)n2)cc1OC`, the “activity change, negative = inhibition” value is -7.68% (inactive).

On to `O=C(NCc1ccc(F)cc1)c1ccc2nc(N3CCCCC3)sc2c1`, for which the Potency was 8.91 µM (active).

Consider `CCCCN(CC)CCCNC(=O)c1nn(C)c2c1CS(=O)(=O)c1ccccc1-2`, for which the “activity change, negative = inhibition” value was -0.275% (inactive).

As for `CC(=O)N1CCCc2cc(S(=O)(=O)Nc3ccc(Cl)cc3F)ccc21`, the “activity change, negative = inhibition” value is -28.1% (inactive).
